About 4,000 (1.1%) of roughly 380,000 compounds were called active. Roughly 3% stayed inconclusive and do not appear here. The call rests on the fitted dose curve; in most records, active means well fitted activation curve with a large enough effect; inconclusive means small, poorly fitted or top-dose-only effect; inactive means no such curve, though single readings can be large or run the other way. The full list was thinned out, with actives kept by preference.
Assay: qHTS Assay to Identify Small Molecule Activators of BRCA1 Expression; further: nearly all actives have a fitted effect of over 80% in size
Conditions: MCF7-BRCA1-FFLuc reporter, luminescence, 48 h
Text: Functionally, BRCA1 has been implicated in a wide array of cellular activities, including DNA damage repair, cell-cycle checkpoint control, growth inhibition, apoptosis, transcriptional regulation, chromatin remodeling, protein ubiquitylation, and mammary stem cell self-renewal and differentiation. Reduction in BRCA1 levels is associated with an increase in tumor growth and resistance to anti-estrogenic agents, such as tamoxifen, while an increase in BRCA1 expression leads to cell growth arrest and apoptosis. […] The frequent loss of BRCA1 expression in invasive breast cancers in the absence of somatic mutation has been attributed to numerous mechanisms, including hypermethylation of the BRCA1 promoter, exaggerated ubiquitylation of BRCA1 protein, and improper intracellular localization. […]
5microl of MCF7-BRCA1-FFLuc cell suspension (400 cells/microl in phenol-red free MEM) are dispensed into Greiner white solid bottom 1536-well assay plates, yielding a final well density of 2000 cells/well. […] The NCGC in-house luciferase substrate reagent, Buglite, is then added (2.5microl) and plates incubated for 15 minutes, before being transferred to a ViewLux high-throughput CCD imager (PerkinElmer) wherein single end-point measurements of luminescence are acquired using a clear filter. […]
Potency means the concentration at half of the fitted maximal effect.

Structure (SMILES)	Potency
O=C(OCC(=O)c1cccs1)C1=COCCO1	15.8 µM (active)
